Source: PubChem (National Center for Advancing Translational Sciences (NCATS))
Lamin A splicing: qHTS Assay for Modulators of Lamin A Splicing; HeLa LMNA splicing GFP/RFP minigene ratio, 48 h; Potency, µM (top dose mostly 46.1 µM), for the others: top-dose ratio change, negative = inhibition, actives largely listed as inhibitors; 200,000 tested, 0.01% active; AID 1487, 2009; active means well fitted inhibition curve with a large enough effect in the signal ratio, with a control signal flat, not every such curve was filed as active; inconclusive means small, poorly fitted or top-dose-only effect, or effect the other way, or a change in a side signal; the % refers to the signal ratio; further: potency means the concentration at half of the fitted maximal effect
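S3 HeLa cells stably expressing lamin A-EGFP splicing minigene plus DsRed2, 600 cells/well, 48 h compound exposure at 37C. Laser-scanning cytometry; analysed as GFP (500-530 nm)/RFP (575-640 nm) total intensity ratio; 0.5% DMSO vehicle.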
IMPase cell inh: qHTS Assay for Identifying the Cell-Membrane Permeable IMPase Inhibitors; Inositol monophosphatase 1 (Rattus norvegicus), P97697; CHO-M1 cells, IP1 accumulation, HTRF TR-FRET ratio; inhibition (IP1 accumulation), % at 46.1 µM; 120,000 tested, under 10 active; AID 901, 2007; active means well fitted curve in the direction sought with a large enough effect in the signal ratio, not every such curve was filed as active; inconclusive means small, poorly fitted or top-dose-only effect, or a change in a side signal; inactive means no such curve, though single readings can be large or run the other way; the % refers to the signal ratio;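 further: cells stimulated with carbachol in lithium chloride buffer; plate controls were DMSO basal wells for no effect and reference inhibitor wells for full effect; higher means more IMPase inhibition seen as more IP1 and lower FRET ratio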
Target sequence (P97697 whole entry, looked up): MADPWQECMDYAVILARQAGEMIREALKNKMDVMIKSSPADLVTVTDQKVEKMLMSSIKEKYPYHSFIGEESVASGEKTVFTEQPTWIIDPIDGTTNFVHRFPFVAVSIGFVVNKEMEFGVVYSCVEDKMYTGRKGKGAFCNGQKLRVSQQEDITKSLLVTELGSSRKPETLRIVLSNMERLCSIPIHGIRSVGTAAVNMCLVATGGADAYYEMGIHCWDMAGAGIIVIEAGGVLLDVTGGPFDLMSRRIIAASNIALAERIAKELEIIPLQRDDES
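Cellular IMPase inhibition is scored as a rise in cytosolic IP1, detected by competitive TR-FRET between d2-labelled IP1 and a europium anti-IP1 antibody. M1-expressing CHO cells were stimulated with carbachol for 30 min at 37C, with lithium (50 mM LiCl) present in the buffer.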
ALDH1A1 block: qHTS Assay for Inhibitors of Aldehyde Dehydrogenase 1 (ALDH1A1); AID 1030, 2008; 220,000 tested, 7.3% active; Potency, µM (highest dose often 75.3 µM), for inactives: top-dose activity, negative = inhibition, most hits filed as inhibitors; Aldehyde dehydrogenase 1A1 (Homo sapiens), P00352; Purified ALDH1A1, NADH fluorescence, propionaldehyde substrate;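 further: potency means the concentration at half of the fitted maximal effect; plate controls were no enzyme wells and a reference inhibitor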
KinaseGlo FLuc: Counterscreen for Luciferase (Kinase-Glo TM) Inhibition; Kinase-Glo luciferase, ATP luminescence, 8 min; AID 1379, 2008; Potency, µM (doses to about 38.3 µM), without a hit: at the highest dose activity change, negative = inhibition, usual class: inhibitors; 200,000 tested, 0.28% active; active means well fitted inhibition curve with a large enough effect; inconclusive means small, poorly fitted or top-dose-only effect; further: potency means the concentration at half of the fitted maximal effect; nearly all actives have a fitted effect of over 60% in size
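Compound is pinned into ATP-containing buffer (10 uM ATP, imidazole pH 7.2, 7 mM MgCl2). Kinase-Glo luciferase reagent is then added. Light output is recorded following an 8-min room-temperature incubation.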
HPGD inh: qHTS Assay for Inhibitors of HPGD (15-Hydroxyprostaglandin Dehydrogenase); purified HPGD, NADH fluorescence kinetic, PGE2 substrate; 15-hydroxyprostaglandin dehydrogenase [NAD(+)] (Homo sapiens), P15428; Potency, µM, without a hit: at the top dose activity change, negative = inhibition, hits mostly inhibitors; 150,000 tested, 4.3% active; further: potency means the concentration at half of the fitted maximal effect
Target sequence (P15428 whole entry, looked up): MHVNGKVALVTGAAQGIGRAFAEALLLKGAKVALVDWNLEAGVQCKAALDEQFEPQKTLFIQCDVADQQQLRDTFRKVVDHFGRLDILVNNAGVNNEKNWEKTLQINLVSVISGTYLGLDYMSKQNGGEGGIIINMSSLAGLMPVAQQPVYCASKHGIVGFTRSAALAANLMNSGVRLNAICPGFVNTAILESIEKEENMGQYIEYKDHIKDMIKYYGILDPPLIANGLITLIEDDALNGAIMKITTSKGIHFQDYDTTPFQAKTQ
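NADH formation kinetics: reaction with 30 uM PGE2 and 1 mM NAD+ (final), 20 nM enzyme, Tris-HCl pH 8 with Tween 20, after 15 min compound preincubation at room temperature. Fluorescence change, last versus first of five reads.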
PNC inhibitor: High Content Assay for Compounds that inhibit the Assembly of the Perinucleolar Compartment; 140,000 tested, 3.1% active; activity change (PNC), negative = inhibition, % at 10 µM; PC3M PTB-GFP, PNC prevalence imaging, 16 h; stronger effect = lower value;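 active means readout at or below -70, meaning at least 70% loss of cells showing the perinucleolar compartment, a nuclear body marking cancer cells; inconclusive means readout between -30 and a set limit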;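 further: plate controls were DMSO wells for no effect and camptothecin positive control wells for full effect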
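PC3M cells stably expressing PTB-GFP, 750–1000 cells/well, treated 16 h at 37 °C with compound (23 nl of library stock), in duplicate. After paraformaldehyde fixation and Hoechst stain, imaged at 20x; PNC prevalence scored by image analysis.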
* marks the source's active call; other numbers are inactive results; ? = inconclusive; . = not tested or not shown; [ ] = another dose, or the depositor's remark. This is a sample that favours compounds with a hit; in the whole collection about 10% have one here. Unless noted, the call rests on the fitted dose curve; in most records, active means well fitted inhibition curve with a large enough effect (not every such curve was filed as active); inconclusive means small, poorly fitted or top-dose-only effect, or another doubt; inactive means no such curve, though single readings can be large or run the other way. Unless noted, on the % scale 0 is the no-effect control and ±100 the full control effect.

SMILES | Lamin A splicing | IMPase cell inh | ALDH1A1 block | KinaseGlo FLuc | HPGD inh | PNC inhibitor
CCOc1ccc(NC(=O)CSc2nnc(-c3ccncc3)n2-c2ccccc2)cc1 | 8.1%[46 µM] | . | . | . | . | .
C/C(Cn1cnc([N+](=O)[O-])n1)=N\NC(=O)c1cccnc1 | 3.7% | . | 3.6% | 4.0% | -6.4% | -16.7
O=C(NNc1c(Cl)cccc1Cl)c1cccs1 | . | . | 25.1µM* | . | . | .
CC(C)c1ccc(-n2cnn(-c3ncccc3[N+](=O)[O-])c2=O)cc1 | . | . | 14.1µM* | -7.3% | . | .
Cc1ccc(/C=N/n2c(-c3ccco3)n[nH]c2=S)s1 | -12.3% | -1.0 | 11.2µM* | 2.0% | 12.6µM* | -112.6*
C=CCSc1nc2ccccc2n1S(=O)(=O)c1ccc(C)cc1 | -14.1% | 14.9 | 2.4% | -1.0% | -2.7% | ?
N#C/C(=C\c1ccc(-c2ccccc2[N+](=O)[O-])o1)C(N)=O | . | . | 4.2% | . | . | .
C1CCC(C(C[C@@H]2CCCCN2)C2CCCCC2)CC1 | ? | 7.5[20.6 µM] | ? | -2.4%[17.1 µM] | -0.7% | .
O=C(CSc1nnc(COc2cccc3ccccc23)o1)N1c2ccccc2CCc2ccccc21 | 8.3% | -1.6 | 22.4µM* | -3.7% | -1.9% | 6.9
C=C[C@@]1(C)CC[C@H](O)[C@H]2C(=O)CCC[C@@H]21 | . | . | 10.0% | 1.3% | -5.5% | .
COc1ccc(COC(=O)c2ccc3c(=O)n4c(nc3c2)CCC4)cc1F | . | . | -12.3% | . | . | .
C=Cc1ccc(Cn2c(=O)n(CC3CCC(C(=O)NC(C)C)CC3)c(=O)c3sccc32)cc1 (centres undefined) | 29.4%[46 µM] | . | . | . | . | .
CCOC(=O)c1cc(-c2ccc(OC)cc2)n(CCC(=O)NC2CCN(Cc3ccccc3)CC2)c1C | . | . | -12.4% | 0.3% | . | .
N#Cc1ccccc1NS(=O)(=O)c1ccc(N2CCCCS2(=O)=O)cc1 | -6.7%[46 µM] | . | . | . | . | .
Cc1ccccc1-n1nnnc1Sc1nnnn1-c1ccccc1 | ? | 5.7 | 25.1µM* | -2.0% | -1.4% | 0.2
O=C(Nc1ccc(S(=O)(=O)NC2CCCC2)cc1)c1cnccn1 | -8.5% | 7.7 | ? | 0.9% | 7.94µM* | -5.4
CCOC(=O)c1c(S(=O)(=O)N2CCC(C(=O)Nc3ccc(F)cc3F)CC2)c(C)n(C)c1C | 12.5%[46 µM] | . | . | . | . | .
CCOc1ccccc1CNC(=O)C1=C(C)C(=O)OC12CCN(C(C)=O)CC2 | -12.3%[46 µM] | . | . | . | . | .
C#CC(=O)N(c1cccc(OC)c1)C(C(=O)NC1CCCC1)c1cccs1 (centres undefined) | ? | 23.2 | 15.8µM* | -0.9% | ? | 4.0
CC1CCCCC1NC(=O)CSc1nncs1 (centres undefined) | -4.2% | 1.6 | 0.5% | 0.9% | 22.4µM* | ?
S=c1[nH]nc([C@@H]2C[C@H]2c2ccccc2)n1-c1ccccc1 | 1.3% | . | ? | 0.2% | 25.1µM* | ?
CCC(=O)OCN1C(=O)C=CC1=O | . | . | 1µM* | -5.1%[7.66 µM] | ? | .
COC(=O)C(Cc1ccccc1)NC(=S)NC(=O)c1ccccc1 (centres undefined) | ? | . | 8.91µM* | 4.8% | . | .
O=C(Nc1ncccc1O)c1cccc(S(=O)(=O)N2CCc3ccccc32)c1 | ? | 0.4 | -11.6% | -0.6% | -13.9% | -29.9
Cc1cc2cc(CNC(=O)Nc3cccc(Cl)c3)ccc2n1C | -12.9% | -22.8 | 22.4µM* | -7.0% | -13.1% | -26.4
CCCCCn1c(=N)c(S(=O)(=O)c2ccccc2)cc2c(=O)n3ccccc3nc21 | . | 4.1 | . | . | . | .
COCC(C)n1c(SCC(=O)NNC(=O)c2ccc(F)cc2)nc2ccccc2c1=O (centres undefined) | -11.6% | 10.8 | 7.0% | 3.4% | -4.8% | -93.8*
CCN(CC)c1cc2c(cc1F)c(=O)c(S(=O)(=O)c1cc(C)ccc1C)cn2Cc1ccccc1 | 17.1%[46 µM] | . | . | . | . | .
